We go through eleven compounds from PubChem BioAssay (NCATS).

Records with an inconclusive call do not appear. Where a call stands in place of a potency, no number is given. Active and inactive are the calls of the source. Calls come from the whole dose curve; as a rule, active = well fitted cell-killing curve with a large enough effect; inconclusive = small, poorly fitted or top-dose-only effect, or effect the other way; inactive = no such curve, though single readings can be large or run the other way.
Potency is the fitted concentration of half-maximal effect.

A short description of the assay: Quantitative High-Throughput drug screen in 47 multiple myeloma cell lines against the NCATS MIPE library collection: OPM1_PLB cell viability assay (AID 1918989). Note: nearly all actives have a fitted effect of over 40% in size. Particulars: CellTiter-Glo, 48 h; series mostly up to 45.8 µM. From the text: PI: Beverly A. Mock Ph.D.
Laboratory of Cancer Biology and Genetics,
Center for Cancer Research, National Cancer Institute,
National Institute of Health, Bethesda, Maryland
Drug resistance and disease progression are common in multiple myeloma (MM) patients, underscoring the need for new therapeutic combinations. […] We hypothesized that effective combinations would reduce MYC expression and enhance p16 activity. […] These preclinical data identify potentially useful drug combinations for evaluation in drug-resistant MM and reveal potential mechanisms of combined drug sensitivity.
Described herein is the primary MIPE qHTS used to cherrypick compounds. Validated compounds were then further tested for potential synergistic activiy.
[1] Peat TJ, Gaikwad SM, Dubois W, Gyabaah-Kessie N, Zhang S, Gorjifard S, Phyo Z, Andres M, Hughitt VK, Simpson RM, Miller MA, Girvin AT, Taylor A, Williams D, D'Antonio N, Zhang Y, Rajagopalan A, Flietner E, Wilson K, Zhang X, Shinn P, Klumpp-Thomas C, McKnight C, Itkin Z, Chen L, Kazandijian D, Zhang J, Michalowski AM, Simmons JK, Keats J, Thomas CJ, Mock BA. Drug combinations identified by high-throughput screening promote cell cycle transition and upregulate Smad pathways in myeloma. Cancer Lett. 2023 Aug 1;568:216284. doi: 10.1016/j.canlet.2023.216284. Epub 2023 Jun 24. PMID: 37356470; PMCID: PMC10408729.
SEQUENCE No. (e.g., 1, 2, 3, etc.); […] (e.g., Cells, Incubation, Reagent, etc.); VALUE and DESCRIPTION.
1; Cells; 5 uL; white, solid bottom 1536-well Greiner assay plate.
2; Compounds; 23 nL; Kalypsis pin tool (Wako USA) equipped with a 1536-well pin head to transfer to the assay plates.
3; Incubation; 48 hours; 37C incubation.
4; Reagent;5uL; CellTiter Glo (Promega).
5; Detector; 425V; Luminescence; Viewlux PerkinElmer.
NOTES (numbers refer to Sequence numbers above)
1. The cell-based screening methods employed in this study were like those previously published. Briefly, the corresponding myeloma cell lines were screened in 1,536-well plates with 500 cells, 5-uL per well for inhibition of cell viability (assessed by measuring ATP levels with CellTiterGlo).
2. NCATS MIPE 4.0 library of approved and investigational drugs were added using the Kalypsis pin tool. Wells treated with DMSO only for 100% viability and media only for 0% viability were used as controls.
3. The assay plates were covered and incubated for 48 hours in a 37C, 5% CO2 incubator with controlled humidity.
4. After 48 hours, CellTilter-GloTM luminescent substrate mix (Promega) reagent was added to the assay plate and plates we incubated for 5 min at room temperature.
5. Signal was measured as median relative luminescence units on a ViewLux (PerkinElmer) multiplate reader.
[1] Heske CM, Davis MI, Baumgart JT, Wilson K, Gormally MV, Chen L, Zhang X, Ceribelli M, Duveau DY, Guha R, Ferrer M, Arnaldez FI, Ji J, Tran HL, Zhang Y, Mendoza A, Helman LJ, Thomas CJ. Matrix Screen Identifies Synergistic Combination of PARP Inhibitors and Nicotinamide Phosphoribosyltransferase (NAMPT) Inhibitors in Ewing Sarcoma. Clin Cancer Res. 2017 Dec 1;23(23):7301-7311. doi: 10.1158/1078-0432.CCR-17-1121. Epub 2017 Sep 12. PMID: 28899971; PMCID: PMC6636827.
In general terms: In ATP-based viability assays light output follows the ATP content of the culture.
Regarding `CN1C(=O)COc2c(C(=O)NC3CN4CCC3CC4)cc(Cl)cc21` (stereo unspecified), the Potency result is “inactive”.
For the compound `C[C@]12CC[C@@H]3c4ccc(OC(=O)N(CCCl)CCCl)cc4CC[C@H]3[C@@H]1CC[C@@H]2OP(=O)(O)O`, the Potency entry is “inactive”.
For `C[C@]12CCC(=O)C=C1CC[C@@H]1[C@H]3CC[C@](C)(O)[C@@]3(C)CC[C@@H]12` the value was “inactive”.
Consider `C[C@]12CC[C@H]3[C@@H](CC[C@@]45O[C@H]4C(O)=C(C#N)C[C@]35C)[C@H]1CC[C@H]2O`, for which the Potency entry was “inactive”.
Regarding `CN1C(=O)CCS(=O)(=O)C1c1ccc(Cl)cc1` (stereo unspecified), the Potency entry is “inactive”.
With `CCC1(c2ccc(N)cc2)CCC(=O)NC1=O` (stereo unspecified), the Potency result was “inactive”.
For `C[C@](O)(CS(=O)(=O)c1ccc(F)cc1)C(=O)Nc1ccc(C#N)c(C(F)(F)F)c1`, the Potency is 1.87 µM (active).
In the case of `COc1cc(OC)c(OC)cc1C=O`, the Potency entry is “inactive”.
As for `CC(C)C[C@H](CN)CC(=O)O`, the Potency entry was “inactive”.
For `CC(C)c1cccc(C(C)C)c1O`, the Potency result was “inactive”.
In the case of `O=P1(N(CCCl)CCCl)NCCCO1` (stereo unspecified), the Potency is 13.2 µM (active).
